Screening data from PubChem BioAssay.
This is a sample that favours compounds with a hit; in the whole collection about 3% have one here.
SENP8 block-1: SENP8 protease inhibition; Q96LD8; purified SENP8, Z-RLRGG-aminoluciferin cleavage, luminescence; inhibition, % at 10 µM; actives 1.2% (n = 330,000); AID 2540; in the data active = inhibition above about 50%
Target sequence (Q96LD8 whole entry, looked up): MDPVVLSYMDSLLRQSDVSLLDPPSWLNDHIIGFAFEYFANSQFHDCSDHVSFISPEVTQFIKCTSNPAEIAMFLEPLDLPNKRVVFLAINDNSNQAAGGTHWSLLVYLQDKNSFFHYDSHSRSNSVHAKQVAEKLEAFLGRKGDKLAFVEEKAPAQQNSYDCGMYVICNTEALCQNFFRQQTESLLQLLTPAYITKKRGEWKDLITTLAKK
SENP8 block-2: blocks human SENP8 cleavage of Nedd8 substrate; Q96LD8; recombinant SENP8, Nedd8 substrate fluorescence; inhibition, % at 20 µM; actives 0.64% (n = 360,000); in the data active = inhibition mostly above about 40%, no sharp cut-off; inactive = mostly below about 27%
SENP6 inh: inhibitors of human SENP6 protease. Q9GZR1. Recombinant SENP6 catalytic domain, aminoluciferin luminescence. inhibition, % at 10 µM. actives 1.8% (n = 330,000). AID 2599;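 active = inhibition above about 50% at the single tested dose, limit read from the data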;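 also: plate controls were DMSO wells with enzyme for no effect and DMSO wells lacking enzyme for full effect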
Target sequence (Q9GZR1 628-1112 limits assumed): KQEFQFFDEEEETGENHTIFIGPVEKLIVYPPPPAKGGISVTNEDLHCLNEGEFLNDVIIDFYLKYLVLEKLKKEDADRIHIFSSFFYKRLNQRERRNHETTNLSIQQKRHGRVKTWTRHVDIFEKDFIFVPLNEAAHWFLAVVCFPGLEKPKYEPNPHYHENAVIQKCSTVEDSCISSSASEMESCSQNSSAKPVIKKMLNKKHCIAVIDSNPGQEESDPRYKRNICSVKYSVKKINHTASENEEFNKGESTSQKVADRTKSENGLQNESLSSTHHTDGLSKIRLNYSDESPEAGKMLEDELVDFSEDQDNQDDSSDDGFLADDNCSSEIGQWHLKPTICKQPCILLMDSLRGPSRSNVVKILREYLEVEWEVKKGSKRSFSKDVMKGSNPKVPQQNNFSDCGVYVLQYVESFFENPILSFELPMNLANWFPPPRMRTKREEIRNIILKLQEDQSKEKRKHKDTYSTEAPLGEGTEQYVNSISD
C8 TRAIL sens: sensitizes caspase-8 expressing cells to TRAIL; NB7+C8 cells + TRAIL, ATPlite viability luminescence; inhibition (viability loss, TRAIL sensitization), % at 10 µM; actives 1% (n = 360,000); AID 624354;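 active = compounds causing at least 50% loss of cell viability in the single-dose screen, relative to plate controls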
PPC-1+TRAIL kill: PPC-1 cancer cell killing with TRAIL present. actives 0.41% (n = 220,000). PPC-1 cells + TRAIL, ATPLite viability luminescence. cell killing (% activity), % at 4 µM or 5 µM;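 active = cell killing above 50% in the first pass at 4 µM, then a duplicate retest at 5 µM averaging 50% or more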;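 also: plate controls were cells with TRAIL plus DMSO for no effect and medium-only wells lacking cells for full effect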
SENP7 inh: blocks the human protease SENP7; inhibition, % at 5 µM; recombinant SENP7, Z-RLRGG-aminoluciferin luminescence, 40 min; Q9BQF6; actives 1.5% (n = 330,000);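 active = inhibition above about 50% at the single test dose, limit read from the data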;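 also: plate controls were DMSO with enzyme for no effect and no enzyme buffer wells for full effect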
SENP8 conf: human SENP8 inhibition, confirmed. shares compounds with SENP7 inh. inhibition, % at 12.5 µM. AID 488912. Recombinant SENP8, Z-RLRGG-aminoluciferin luminescence, 60 min. actives 40% (n = 6,200);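 active = mean inhibition across replicates above about 50%, limit read from the data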
SENP6 confirm: human SENP6 inhibition, confirmed | shares compounds with SENP7 inh | recombinant SENP6, Z-RLRGG-aminoluciferin luminescence | inhibition, % at 12.5 µM | actives 58% (n = 6,200)
SENP7 conf: human SENP7 inhibition, confirmed | shares compounds with SENP7 inh | recombinant SENP7, Z-RLRGG-aminoluciferin luminescence, 40 min | inhibition, % at 12.5 µM | actives 69% (n = 6,200) | AID 488917
Casp3 SENP sel: inhibits human caspase-3 in SENP selectivity test; shares compounds with SENP7 inh; purified caspase-3, Z-DEVD-aminoluciferin luminescence, 60 min; inhibition, % at 12.5 µM; actives 60% (n = 6,200); AID 488918;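 active = mean inhibition above about 50%, limit read from the data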;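 also: plate controls were enzyme with DMSO for no effect and wells without caspase-3 for full effect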
SENP luc ctr: luminescence interference (SENP counter-screen); shares compounds with SENP7 inh; Pre-incubated SENP8/Z-RLRGG-aminoluciferin, luciferase luminescence interference; inhibition, % at 12.5 µM; actives 39% (n = 6,200);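 active = mean inhibition above about 50% when retested at one dose, limit read from the data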;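 also: plate controls were DMSO wells with completed reaction for no effect and substrate without enzyme for full effect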
* = called active by the depositor; / = not tested or not shown.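 The calls were made as follows, unless noted: active = mean inhibition above about 50% in the one-dose retest (limit read from the data); inactive = the rest.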

SMILES | SENP8 block-1 | SENP8 block-2 | SENP6 inh | C8 TRAIL sens | PPC-1+TRAIL kill | SENP7 inh | SENP8 conf | SENP6 confirm | SENP7 conf | Casp3 SENP sel | SENP luc ctr
COc1ccc(S(=O)(=O)N2CCCC(c3cc(C(=O)NCc4cccnc4)no3)C2)cc1 (configuration not stated) | / | 15 | / | 11 | / | / | / | / | / | / | /
O=C(O)c1cccc(NC(=O)c2cccc(S(=O)(=O)N3CCc4ccccc43)c2)c1 | 22 | 4 | 54* | 7 | / | 0 | 41 | 37 | 70* | 3 | 43
c1cncc(-c2noc(-c3ccc4ccccc4c3)n2)c1 | 83* | -172 | 90* | 45 | / | 91* | 56* | 69* | 94* | 75* | 19
COc1ccc(-c2ccn(-c3cccc(F)n3)n2)cc1 | 8 | -182 | 2 | -5 | 3 | 4 | / | / | / | / | /
O=C(NCc1ccccc1)c1cc(C2CCCN(S(=O)(=O)c3ccccc3)C2)on1 (configuration not stated) | / | 1 | / | -19 | / | / | / | / | / | / | /
C/C(=N\OC(=O)c1ccc(Br)cc1)c1ccccn1 | 93* | 14 | 97* | -8 | 27 | 97* | 43 | 54* | 44 | 46 | 12
CC1Cc2cc(/C=C3/SC(=S)N(C)C3=O)ccc2O1 (configuration not stated) | 61* | 25 | 74* | 32 | 12 | 63* | 10 | 20 | 38 | 52* | -5
c1coc(CNc2nc3ccccc3s2)c1 | 17 | 12 | 58* | 37 | / | 43 | 23 | 23 | 70* | 55* | 41
COC(=O)c1cccc(S(=O)(=O)N2CCCC2)c1 | -3 | 12 | -2 | -4 | 8 | 6 | / | / | / | / | /
COC(=O)c1ccc(-c2nc(-c3cccs3)no2)cc1 | 87* | 5 | 92* | 58* | 34 | 98* | 78* | 88* | 89* | 88* | 38
O=c1c2ccccc2cnn1-c1ccc2ccccc2c1 | 67* | -118 | 88* | 51* | 7 | 82* | 53* | 77* | 94* | 80* | 25
Oc1ccc(N=Nc2ccccc2)cc1 | 74* | 29 | 82* | -2 | / | 68* | 81* | 80* | 91* | 57* | 83*
Cc1cccc(-c2noc(-c3ccc4c(c3)OCO4)n2)c1 | 70* | -10 | 82* | 61* | 34 | 101* | 4 | 38 | 47 | 37 | 30
COC(=O)c1ccc(S(=O)(=O)c2ccc(Cl)cc2)c(N)c1 | -1 | -319 | -2 | 17 | / | 0 | / | / | / | / | /
Clc1ccccc1Nc1nc2ccccc2o1 | 95* | 4 | 95* | 15 | / | 100* | -4 | 100* | 103* | 98* | 97*
CCN1C(=O)/C(=C/c2cccs2)SC1=Nc1ccc(OC)cc1 | -4 | 21 | -20 | 1 | -6 | 5 | / | / | / | / | /
Cc1ccc(/C(N)=N/OC(=O)c2ccc(Cl)cc2Cl)cc1 | 49 | 5 | 79* | 67* | 57* | 64* | 33 | 50* | 84* | 47 | 59*
CC(=O)CSc1ccc(-c2nc3ccccc3[nH]2)cn1 | 48 | -138 | 78* | 75* | / | 73* | 70* | 67* | 88* | 86* | 72*
O=c1[nH]nc(-c2ccccc2)c2ccccc12 | -6 | -2 | -4 | 3 | 20 | 3 | / | / | / | / | /
Cc1ccccc1N(Cc1cc(=O)[nH]c2ccccc12)C(=O)CCl | 5 | 5 | -1 | 12 | / | -4 | / | / | / | / | /
Cc1ccc(C(=O)Nc2cccc3cccnc23)cc1Br | -5 | 4 | 4 | 4 | / | 55* | -2 | 2 | 9 | 23 | 12
COc1ccccc1C1=NC(c2ccc(F)cc2)N=C1C (configuration not stated) | -4 | 3 | -11 | -6 | 33 | 7 | / | / | / | / | /
Cc1ccccc1-c1nnc(-c2ccc(Br)cc2)o1 | 33 | 2 | 75* | 7 | 15 | 67* | 14 | 13 | 22 | 30 | 7
CC(Oc1ccc(Cl)cc1Cl)c1nc(-c2ccccn2)no1 (configuration not stated) | -3 | -1 | -12 | 2 | -18 | 7 | / | / | / | / | /
C/C=C(/C)C(=O)OC1CC(C)(C)C[C@H]2C3=CC[C@@H]4[C@@]5(C)CCC(O[C@@H]6O[C@@H](C(=O)O)[C@@H](O)C(O[C@@H]7OC[C@H](O)[C@@H](O)[C@@H]7O[C@@H]7OC(CO)C(O)[C@@H](O)[C@@H]7O)C6O[C@@H]6OC(CO)C(O)C(O)C6O)[C@@](C)(CO)[C@@H]5CC[C@]4(C)[C@]3(C)CC(O)[C@@]12CO (some centres not stated) | 1 | 1 | -3 | -3 | / | 3 | / | / | / | / | /
SMILES | SENP8 block-1 | SENP8 block-2 | SENP6 inh | C8 TRAIL sens | PPC-1+TRAIL kill | SENP7 inh | SENP8 conf | SENP6 confirm | SENP7 conf | Casp3 SENP sel | SENP luc ctr
CN(Cc1ccccc1)c1nc(-c2ccc([N+](=O)[O-])cc2)nc2ccccc12 | -4 | 8 | -3 | 19 | 15 | -4 | / | / | / | / | /
CN(Cc1cn(Cc2cccc(C(F)(F)F)c2)nn1)C1CN(Cc2cn(Cc3cccc(C(F)(F)F)c3)nn2)S(=O)(=O)C1 (configuration not stated) | / | 15 | / | 17 | / | / | / | / | / | / | /
c1c2c(cc3sc(N4CCCCC4)nc13)OCO2 | 96* | -9 | 101* | 47* | 50 | 99* | 97* | 99* | 103* | 98* | 95*
O=C(Nc1nc2ccccc2s1)c1ccc(F)cc1 | 85* | -43 | 88* | 46 | 28 | 93* | 2 | 87* | 100* | 86* | 48
Cc1cc(NC(=O)c2noc3c2CCc2ccccc2-3)no1 | -28 | 8 | -29 | 14 | 1 | -2 | / | / | / | / | /
C#Cc1ccc(NC(=O)C2(C)CCN2C(=O)Cc2ccc(C(C)(C)C)cc2)cc1 (configuration not stated) | / | 25 | / | 25 | / | / | / | / | / | / | /
COc1ccc(C(=O)N/N=C/c2sc3ccccc3c2O)cc1 | / | -220 | / | 48 | 38 | / | / | / | / | / | /
CCOc1ccc2nc(NC(=O)Nc3ccccc3)sc2c1 | -7 | 11 | -3 | 16 | -5 | 36 | / | / | / | / | /
CCOc1ccc(N2C(=O)CC(NCC#N)C2=O)cc1 (configuration not stated) | -1 | 15 | -20 | 15 | / | -16 | / | / | / | / | /
O=C(NCc1ccccc1)c1cc2ccc(O)cc2oc1=O | 97* | -489 | 95* | -11 | / | 96* | 98* | 98* | 102* | 98* | 97*
COc1cc(OC)c(NC2=CC(=O)C(=O)c3ccccc32)cc1Cl | 70* | -292 | 79* | 96* | / | 53* | -23 | 87* | 73* | 10 | -8
Oc1c(Cl)cc(Cl)cc1C=Nc1ccc(Br)cc1 | -4 | -32 | -30 | -3 | -6 | -10 | / | / | / | / | /
